# Data from PubChem BioAssay (EPA / NIEHS).
# The source made the active and inactive calls. Rule for the calls: active = hit-call score of the fitted dose curve at least 0.9, where 1 is the maximum; inactive = score below 0.9.
# Experiment: CCTE_Harrill_HTTr_Viability_MCF7: CCTE's 6-hour Cell Viability Assessment for the High-Throughput Transcriptomics (HTTr) Platform, in MCF-7 cells cultured in DMEM + 10% fetal bovine serum, Harrill Lab (AID 2284010)
# Summary of the method: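 Read-out is propidium iodide gain of signal by high-content imaging, reflecting membrane integrity loss. Measurements are taken 6 h after dosing, eight concentrations per chemical, with DMSO serving as baseline for bidirectional curve fitting.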
SMILES,outcome,AC50
CC(C)[N+](C)(CCOC(=O)C1c2ccccc2Oc2ccccc21)C(C)C,inactive,–
C=Cc1ccc(OC(C)=O)cc1,inactive,–
COc1ccc(-c2coc3cc(O)cc(O)c3c2=O)cc1,inactive,–
O=C(OCc1ccccc1)c1ccc(O)cc1,inactive,–
CC(=O)c1ccc(S(=O)(=O)NC(=O)NC2CCCCC2)cc1,inactive,–
C=C(C)C1CC=C(C)CC1 (stereo not given),inactive,–
CCCCCCC=O,inactive,–
CC(=O)/C=C/C1C(C)=CCCC1(C)C (stereo not given),inactive,–
Nc1ncnc2nc[nH]c12,inactive,–
CC(C)=CCl,inactive,–
CC(C)(CO)C(O)C(=O)NCCCO (stereo not given),inactive,–
N=C1C=CC(=C(c2ccc(N)cc2)c2ccc(N)cc2)C=C1,–,1060 nM (active)
O=C(O)CCC(=O)O,inactive,–
CC12CCC(CC1)C(C)(C)O2,inactive,–
Oc1c(Cl)cc(Cl)c(Cl)c1Cl,inactive,–
Cc1noc(NS(=O)(=O)c2ccc(N)cc2)c1C,inactive,–
CCOC(=O)C1=NOC(c2ccccc2)(c2ccccc2)C1,inactive,–
C=C[C@@]1(C)CC(=O)[C@]2(O)[C@@]3(C)[C@@H](O)CCC(C)(C)[C@@H]3[C@H](O)[C@H](OC(C)=O)[C@@]2(C)O1,inactive,–

SMILES,outcome,AC50
CCCCCCCO,inactive,–
Cn1ccnc1,inactive,–
CC(C=O)c1ccccc1 (stereo not given),inactive,–
Cc1c[nH]c(=O)[nH]c1=O,inactive,–
CC(=O)CCC1=C(C)CCCC1(C)C,inactive,–
Fc1ccc(Br)cc1,inactive,–
N#Cc1ccc(C2CCCc3cncn32)cc1 (stereo not given),inactive,–
CC(C)OC(=O)c1ccccc1,inactive,–
CC(C)CO,inactive,–
CCCCCCCC(=O)OCC(COC(=O)CCCCCCC)OC(=O)CCCCCCC,inactive,–
C1CCSC1,inactive,–
CC(=O)c1ccccc1O,inactive,–
Clc1cc(Cl)c(Cl)c(Cl)c1Cl,inactive,–
CCCCCC(=O)OCC,inactive,–
Cc1ccc([N+](=O)[O-])cc1N,inactive,–
CCCc1ccc(O)c(OC)c1,inactive,–
COC(=O)C=Cc1ccccc1,inactive,–

# Experiment: CCTE_Harrill_HTTr_Apoptosis_MCF7: CCTE's 6-hour Apoptosis Assessment for the High-Throughput Transcriptomics (HTTr) Platform, in MCF-7 cells cultured in DMEM + 10% fetal bovine serum, Harrill Lab (AID 2284011)
# Summary of the method: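 High-content imaging of CellEvent Caspase 3/7 Green signal follows a six-hour exposure, with eight concentrations per chemical. MCF-7 cells grown in DMEM plus 10% fetal bovine serum; activity fitted in both directions against DMSO.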
row,SMILES,outcome
1,CC(C)[N+](C)(CCOC(=O)C1c2ccccc2Oc2ccccc21)C(C)C,inactive
2,C=Cc1ccc(OC(C)=O)cc1,inactive
3,COc1ccc(-c2coc3cc(O)cc(O)c3c2=O)cc1,inactive
4,O=C(OCc1ccccc1)c1ccc(O)cc1,inactive
5,CC(=O)c1ccc(S(=O)(=O)NC(=O)NC2CCCCC2)cc1,inactive
6,C=C(C)C1CC=C(C)CC1 (stereo not given),inactive
7,CCCCCCC=O,inactive
8,CC(=O)/C=C/C1C(C)=CCCC1(C)C (stereo not given),inactive
9,Nc1ncnc2nc[nH]c12,inactive
10,CC(C)=CCl,inactive
11,CC(C)(CO)C(O)C(=O)NCCCO (stereo not given),inactive
12,N=C1C=CC(=C(c2ccc(N)cc2)c2ccc(N)cc2)C=C1,inactive
13,O=C(O)CCC(=O)O,inactive
14,CC12CCC(CC1)C(C)(C)O2,inactive
15,Oc1c(Cl)cc(Cl)c(Cl)c1Cl,inactive
16,Cc1noc(NS(=O)(=O)c2ccc(N)cc2)c1C,inactive
17,CCOC(=O)C1=NOC(c2ccccc2)(c2ccccc2)C1,inactive
18,C=C[C@@]1(C)CC(=O)[C@]2(O)[C@@]3(C)[C@@H](O)CCC(C)(C)[C@@H]3[C@H](O)[C@H](OC(C)=O)[C@@]2(C)O1,inactive

row,SMILES,outcome
1,CCCCCCCO,inactive
2,Cn1ccnc1,inactive
3,CC(C=O)c1ccccc1 (stereo not given),inactive
4,Cc1c[nH]c(=O)[nH]c1=O,inactive
5,CC(=O)CCC1=C(C)CCCC1(C)C,inactive
6,Fc1ccc(Br)cc1,inactive
7,N#Cc1ccc(C2CCCc3cncn32)cc1 (stereo not given),inactive
8,CC(C)OC(=O)c1ccccc1,inactive
9,CC(C)CO,inactive
10,CCCCCCCC(=O)OCC(COC(=O)CCCCCCC)OC(=O)CCCCCCC,inactive
11,C1CCSC1,inactive
12,CC(=O)c1ccccc1O,inactive
13,Clc1cc(Cl)c(Cl)c(Cl)c1Cl,inactive
14,CCCCCC(=O)OCC,inactive
15,Cc1ccc([N+](=O)[O-])cc1N,inactive
16,CCCc1ccc(O)c(OC)c1,inactive
17,COC(=O)C=Cc1ccccc1,inactive
